The values that follow come from PubChem BioAssay AID1851 (National Center for Advancing Translational Sciences (NCATS), 2009).

The whole screen tested about 16,000 compounds, of which about 5,700 (36%) were called active. Another 24% or so got no clear call; they are omitted. The list shows a part of the results. A number with no mark means an inactive call. The call rests on the fitted dose curve; in most records, active means well fitted curve in the direction sought with a large enough effect; inconclusive means small, poorly fitted or top-dose-only effect, or effect the other way; inactive means no such curve, though single readings can be large or run the other way.
On the % scale 0 is the no-effect control and ±100 the full control effect.

The target in the experiment is Cytochrome P450 1A2 (Homo sapiens) (UniProt P05177). Kind of experiment: Cytochrome panel assay with activity outcomes. To be noted: recombinant CYP, pro-luciferin dealkylation, luminescence, p450-cyp1a2; series mostly up to 57.1 µM; activity, negative = inhibition: at the top concentration.
Cytochrome P450 1A2 (Homo sapiens), sequence (P05177 whole entry, looked up): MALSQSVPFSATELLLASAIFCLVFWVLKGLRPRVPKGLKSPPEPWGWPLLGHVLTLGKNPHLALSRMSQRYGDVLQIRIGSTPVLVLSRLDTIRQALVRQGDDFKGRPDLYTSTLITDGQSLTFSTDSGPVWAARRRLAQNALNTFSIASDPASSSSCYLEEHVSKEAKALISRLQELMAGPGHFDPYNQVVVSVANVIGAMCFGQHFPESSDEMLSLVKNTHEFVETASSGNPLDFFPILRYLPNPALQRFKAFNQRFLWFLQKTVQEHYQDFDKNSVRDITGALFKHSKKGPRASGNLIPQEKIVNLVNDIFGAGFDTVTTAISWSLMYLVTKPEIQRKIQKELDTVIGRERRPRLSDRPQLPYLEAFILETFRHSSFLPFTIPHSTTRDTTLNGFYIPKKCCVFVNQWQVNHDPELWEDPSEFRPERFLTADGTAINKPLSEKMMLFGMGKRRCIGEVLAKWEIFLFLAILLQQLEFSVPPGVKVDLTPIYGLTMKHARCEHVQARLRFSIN
As for `c1ccc2oc(C3=NCCN3)cc2c1`, the AC50 was 5.01 µM (active).
Turning to `N/C(CC/C(N)=N/O)=N\O`, the activity, negative = inhibition is -17.8% [at 11.4 µM].
The same measure, in the same setting: the value for `COC(=O)N1CCC2(CCCN(Cc3ccccc3OC)C2)CC1` was -13.1%.
`CCCCN1C2=NCCCN2c2ccccc21`: the AC50 is 25.1 µM (active).
With `Br/C(=N\Nc1nn[nH]n1)c1ccncc1`, the activity, negative = inhibition is -5.24% [at 11.4 µM].
Same read-out and setting: as for `Cc1ccccc1NC(=O)CN1CCC(n2nnc3ccccc32)CC1`, the figure is -9.11%.
For the compound `Cc1ccc(C(=O)NNC(=O)CSc2nnc3c(n2)[nH]c2ccc(F)cc23)cc1`, the “activity, negative = inhibition” value is -20.5%.
On the same count and under the same terms, the value for `COC(=O)CC1C(=O)NCCN1C(=O)Nc1ccc(Cl)cc1` (stereo unspecified) was -14.1%.
Same read-out and setting: the value for `CCOc1cc(/C=C2/NC(=O)N(CC(=O)Nc3cccc(C)c3)C2=O)ccc1OC` was 1.61%.
With `CCCn1nc(NC(=O)CC(C)C)c2cc3ccccc3nc21`, the AC50 was 1.58 µM (active).
As for `CCOC(=O)c1ccc(NC(=O)C2CCCO2)cc1` (stereo unspecified), the AC50 is 2.51 µM (active).
Regarding `COc1ccccc1CNc1ncncc1-c1ccccc1C(F)(F)F`, the AC50 is 15.8 µM (active).
`O=C(O)c1cccc(OCCO)c1`: the activity, negative = inhibition was -14.7% [at 11.4 µM].
`CCCCCCCCn1cc(C(C)=O)c(=O)[nH]c1=O`: the AC50 is 15.8 µM (active).
Take `O=[N+]([O-])c1cccc(-c2nc(-c3cccs3)c(-c3cccs3)[nH]2)c1`: the concentration at half-maximal activity (AC50) is 1 µM (active).
Same read-out and setting: as for `Cc1cnn(-c2cc(N/N=C/c3ccccc3)ncn2)c1`, the figure is 2 µM (active).
As to `O=C(NCCO[N+](=O)[O-])c1cccnc1`, the “activity, negative = inhibition” value was -19.7%.
On the same count and under the same terms, as for `CN(C)c1ccc(/C=C2/C(=O)N(c3ccc([N+](=O)[O-])cc3)N=C2N2CCOCC2)cc1`, the figure is -19%; as for `N#Cc1cccc(NC(=O)N2CCCC3(CCN(C(=O)c4csnn4)CC3)C2)c1`, 10.4%.
Regarding `Cn1cccc1C(=O)N1CCC2(CC1)CN(C(=O)Nc1ccccc1)C2`, the “activity, negative = inhibition” value was -10.3%.
`O=[N+]([O-])c1ccc(-c2cnc(SCc3ccccc3Cl)[nH]2)cc1`: the AC50 was 6.31 µM (active).
On to `O=[N+]([O-])c1ccc2nc(-c3ccc(Cl)cc3)n(OCc3ccccc3)c2c1`, for which the AC50 was 2.51 µM (active).
Consider `Cn1c(=O)c(-c2ccccc2)nc2cnc(Nc3ccccc3)nc21`, for which the AC50 was 15.8 µM (active).
Consider `CCCCCCN1C=CC(=C/C=C(\C#N)C(=O)OCC)C=C1`, for which the AC50 result is “inactive”.
With `Cc1ccc(OCC(O)CNC(=O)c2ccccc2C(=O)O)cc1` (stereo unspecified), the AC50 was 14.1 µM (active).
On to `CN(/C=C/C(=O)C(F)(F)F)Cc1ccccc1`, for which the “activity, negative = inhibition” value is -22.8%.
`C[C@@H](Cc1cccc(C(F)(F)F)c1)NCCOC(=O)c1ccccc1`: the AC50 was 0.794 µM (active).
On to `c1cncc(CNc2cc(-c3ccoc3)ncn2)c1`, for which the AC50 is 3.16 µM (active).
`Cc1nc2nc[nH]n2c(=O)c1NC(=O)CC12CC3CC(CC(C3)C1)C2`: the “activity, negative = inhibition” value is -10.9%.
For `NC(N)=N/N=C(/c1ccccc1)c1ccc(O)cc1O`, the AC50 is 3.16 µM (active).
In the case of `CN(C(=O)Cn1nnc(-c2cccc(C(F)(F)F)c2)n1)C1CCCCC1`, the “activity, negative = inhibition” value was -15.3%.
Still for that read-out and setting: as for `CCc1ccc(NC(=O)CSc2nc3cc(C(=O)OC)ccc3c(=O)n2Cc2ccco2)cc1`, the figure is -27.9%.
`O=C(Nc1ccc2oc(=O)c(C(=O)O)cc2c1)Oc1ccccc1`: the activity, negative = inhibition was -15.3% [at 2.29 µM].
Regarding `O=C(c1ccccc1)c1c[nH]c(C(=O)NCc2cccnc2)c1`, the AC50 was 3.55 µM (active).
As to `Cc1nc2cnc(Oc3ccccc3)nc2n(-c2ccccc2)c1=O`, the AC50 is 10 µM (active).
Same read-out and setting: as for `CCN(CC)CCOC(=O)C1(c2ccc([N+](=O)[O-])cc2)CCCC1`, the figure is 3.16 µM (active).
As for `OCCCCNCc1ccc(OCc2ccccc2Cl)cc1`, the half-maximal activity concentration (AC50) was 5.01 µM (active).
Turning to `COC(=O)c1sccc1NC(=O)CSc1cc(Cl)ccc1Cl`, the AC50 is 2.51 µM (active).
Turning to `CO[C@@H]1/C=C\CC(=O)N[C@@H](C)C(=O)OC[C@@H](OC)[C@H](C)CCCC(=O)OC[C@H]1C`, the activity, negative = inhibition is 0.281% [at 11.4 µM].
Still for that read-out and setting: the value for `Cc1ccc(S(=O)(=O)NC(=O)CSc2nc3ccccc3s2)cc1` was -28.6%.
Regarding `CCN(CC)C(=O)C1CC(=O)N(c2ccc(OC)cc2)C1c1ccc(OC)cc1` (stereo unspecified), the “activity, negative = inhibition” value was -0.516%.
Consider `Clc1ccc(-c2cc3ccccc3[nH]2)cc1`, for which the AC50 was 0.501 µM (active).
For `CC(C)=NOC[C@@H](O)COCc1ccco1`, the “activity, negative = inhibition” value was 4.83% [at 11.4 µM].
On to `CCCC[C@@H]1CN2[C@H](c3ccc(Br)cc3)[C@H](C)CC[C@H]2C(=O)O1`, for which the activity, negative = inhibition is 3.25% [at 11.4 µM].
`CC1(C)CC(=O)C([C@H]2C3=C(CC(C)(C)CC3=O)Oc3ccccc32)C(=O)C1`: the “activity, negative = inhibition” value was -6.77%.
Same read-out and setting: the value for `COc1ccc(C2C(=O)N(C3CCCCCC3)CC(=O)N2Cc2ccccc2)cc1OC` (stereo unspecified) was -14.6%.
For the compound `O=C(Nc1ccccc1)c1cc(-c2ccccc2Cl)no1`, the AC50 was 0.794 µM (active).
As for `CS(=O)(=O)Nc1cccc(-c2cncnc2NCc2ccccc2)c1`, the half-maximal activity concentration (AC50) was 25.1 µM (active).
Regarding `COc1ccc(O[C@H]2C=C[C@@H](c3ccccc3)O[C@@H]2CO/N=C\[C@@H](C)[C@H](OCc2ccccc2)C(C)C)cc1`, the activity, negative = inhibition was -3.11% [at 11.4 µM].
The same measure, in the same setting: as for `Cc1c(NC(=O)CSc2nnnn2C)c(=O)n(-c2ccccc2)n1C`, the figure is 16.8%; as for `CC1(C)CCC=[N+]1[O-]`, -0.975%.
On to `Cc1cn(CC[C@H](N)C(=O)O)c(=O)[nH]c1=O`, for which the activity, negative = inhibition was -9.38% [at 11.4 µM].
As to `Cn1c(C(=O)O)c(CC(=O)NCC2COc3ccccc3O2)c2ccccc21` (stereo unspecified), the “activity, negative = inhibition” value is -29.5%.
In the case of `COc1ccccc1C(=O)NN1C(=O)C2C3C=CC(O3)C2C1=O` (stereo unspecified), the “activity, negative = inhibition” value is -20.6%.
The same measure, in the same setting: the value for `COc1cccc(/C(O)=C2/C(=O)C(=O)N(c3ccccn3)C2c2ccc(OC)c(OC)c2)c1` (stereo unspecified) was 12%.
As for `Cc1sc(NC(=O)c2ccco2)c(C(c2ccncc2)N2CCOCC2)c1C` (stereo unspecified), the “activity, negative = inhibition” value was -16.7%.
For the compound `C=CCSc1nnc(-c2cc3c(-c4ccccc4)nn(C)c3s2)n1C`, the AC50 was 0.282 µM (active).
The same measure, in the same setting: as for `COCc1nnc(NC(=O)CSc2ccc(C)cc2)s1`, the figure is 12.6 µM (active).
`CC(=O)N[C@H](Cc1ccc(O)cc1)C(=O)O`: the activity, negative = inhibition is -11.8% [at 11.4 µM].
On the same count and under the same terms, the value for `CC(C)=NOCc1cccc(-c2cc(-c3ccccc3)no2)c1` was 1.37% [at 11.4 µM]; that for `C=C1CCO[C@@]2([C@H](O)[C@@](C)(O)CO)NC(=O)[C@]1(O)NC2=O` was -3.99% [at 2.29 µM].
Take `Cc1ccc(O)c(-c2cc(C(F)(F)C(F)F)nc(-c3ccccc3)n2)c1`: the AC50 was 2.82 µM (active).
For `COc1ccc(-n2nc(C(=O)NCC(=O)Nc3ccccn3)c3ccccc3c2=O)cc1`, the “activity, negative = inhibition” value is -4.65%.
Take `CO[C@@H]1COC(=O)C/C=C\[C@@H](C)[C@H](OC)COC(=O)[C@H](COCc2ccccc2)NC(=O)C/C=C\[C@H]1C`: the activity, negative = inhibition was -0.402% [at 11.4 µM].
In the case of `O=C(NC(=S)Nc1ccc(Br)cn1)c1cncc(Br)c1`, the AC50 is 0.282 µM (active).
On the same count and under the same terms, the value for `CS(=O)(=O)c1nc2ccccc2n1Cc1ccccc1` was 11.2 µM (active).
In the case of `CCC1(O)c2ccccc2-c2ncccc21` (stereo unspecified), the AC50 is 14.1 µM (active).
Turning to `N#Cc1c(-c2ccc(Cl)cc2)nc2n(c1=O)CCCS2`, the AC50 was 1.41 µM (active).
In the case of `CC(=O)N1CCC2(CCN(Cc3nccs3)CC2)CC1`, the “activity, negative = inhibition” value is -13.5%.
Regarding `Cc1noc(C)c1-c1ccc2ncnc(N(C)C)c2c1`, the AC50 is 0.631 µM (active).
In the case of `Nc1ncnc2c([C@@H]3O[C@@H](CO)[C@H](O)[C@@H]3O)nsc12`, the activity, negative = inhibition was -16.8% [at 2.29 µM].
Consider `Cc1ccnc(N)c1`, for which the “activity, negative = inhibition” value is -19.7%.
In the case of `c1cc(NC2CC2)nc(-c2ccoc2)n1`, the AC50 is 0.251 µM (active).
Same read-out and setting: the value for `Cc1ccc(NC(=O)Nc2nc(-c3ccc(C)s3)cs2)cc1` was 1.58 µM (active).
`COc1ccc(CNc2cc(-c3cccc(NS(C)(=O)=O)c3)ncn2)c(OC)c1`: the concentration at half-maximal activity (AC50) was 15.8 µM (active).
In the case of `Nc1c(OCC(=O)O)ccc2cc(S(=O)(=O)O)ccc12`, the “activity, negative = inhibition” value is -5.41% [at 11.4 µM].
Regarding `COC(Cn1c(C)c(C(C)=O)c(C(C)=O)c1C)OC`, the “activity, negative = inhibition” value was -7.78%.
Same read-out and setting: the value for `Cc1c(NC(=O)/C=C/C(=O)O)cccc1[N+](=O)[O-]` was -12.2%.
In the case of `CCOC(=O)CN1C(=O)Nc2ccc(Br)cc2C1c1ccccc1` (stereo unspecified), the AC50 was 3.16 µM (active).
Take `CCn1c(CCNC(=O)c2ccccc2Cl)n[nH]c1=S`: the “activity, negative = inhibition” value was -1.57%.
Still for that read-out and setting: the value for `C[C@H](O)C(=O)C1=Nc2c(nc(N)[nH]c2=O)NC1` was -9.29%.
`CN(C)c1ccc(-c2cc(-n3ccnc3)ncn2)cc1`: the AC50 was 0.158 µM (active).
As for `CCCCc1cc2ccccc2c(OCCN(C)C)n1`, the AC50 is 0.0794 µM (active).
Turning to `O=C(N/N=C/c1cccc(Oc2ccccc2)c1)c1cccc(Br)c1`, the concentration at half-maximal activity (AC50) was 0.891 µM (active).
On to `CCOC(=O)CSc1nc2c(cnn2-c2ccc(C)cc2)c(=O)[nH]1`, for which the AC50 was 0.562 µM (active).
Regarding `O=S(=O)(c1ccccc1)N1CCC2(CCN(Cc3ccncc3)CC2)CC1`, the “activity, negative = inhibition” value was -9.3%.
On the same count and under the same terms, as for `Cc1c(NC(=O)C(Sc2ccccc2)c2ccccc2)cccc1[N+](=O)[O-]` (stereo unspecified), the figure is -9.98%; as for `CO[C@H]1COC(=O)C/C=C\[C@H](C)[C@@H](NS(=O)(=O)c2ccc(C)cc2)COC(=O)CCC[C@@H]1C`, 1.16% [at 11.4 µM].
On to `O=C1NC(=O)C(c2ccccc2)(c2ccccc2)N1`, for which the “activity, negative = inhibition” value was -10.8%.
Same read-out and setting: the value for `COc1ccc(-c2cc(C(=O)Nc3cnn(Cc4ccccc4C)c3)no2)cc1OC` was -15.7%.
In the case of `CCN(CC)C(=O)CSc1nc(O)cc(=O)n1CC`, the “activity, negative = inhibition” value was -4.98%.
In the case of `O=C1S/C(=C/c2ccc(N3CCOCC3)o2)C(=O)N1Cc1ccc(F)cc1`, the AC50 is 3.55 µM (active).
Regarding `O=c1c(C=Nc2ccc(Oc3ccccc3)cc2)c[nH]n1-c1cccc(Cl)n1`, the “activity, negative = inhibition” value is -27.8%.
Take `O=C(CNCCO)N1CCc2ccccc21`: the AC50 result is “inactive”.
As for `c1cc2c(cc1C(N1CCNCC1)N1CCNCC1)OCO2`, the activity, negative = inhibition is -3.03% [at 2.29 µM].
On the same count and under the same terms, the value for `CS(=O)(=O)N1CCC2(CCN(Cc3ccncc3)CC2)CC1` was 7%.

The AC50 is the midpoint of the concentration-response curve, whichever way the signal moves.
